Experimental data: PubChem BioAssay (Tox21)
Results filed as inconclusive are left out. Activity calls are given as the source filed them. Unless noted, calls follow the shape of the dose curve; as a rule, active = well fitted curve in the direction sought with a large enough effect in the repeat runs; inconclusive = weak or mixed curves; inactive = no such curve, though single readings can be large; an effect the other way counts as inactive or inconclusive.

Experiments:
[1] = qHTS assay to identify small molecule antagonists of the estrogen receptor alpha (ER-alpha) signaling pathway using the BG1 cell line in the presence of 0.1 nM 17-beta-estradiol - cell viability counter screen (AID 1259241); also: nearly all actives have a fitted effect of over 40% in size
In short: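 VM7Luc4E2, 4,000 cells/well, phenol red-free medium + 10% charcoal-stripped FBS; 24 hr plating; cpd + 0.1 nM E2 final, 22 hr 37C/5% CO2; CellTiter-Fluor 30 min, fluorescence.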

[2] = qHTS assay to identify small molecule antagonists of the androgen receptor (AR) signaling pathway using the MDA cell line in the presence of 0.5 nM R1881 - cell viability counter screen (AID 1259242); also: nearly all actives have a fitted effect of over 45% in size
In short: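 Human breast carcinoma MDA-kb2 cells, cultured without CO2, receive compounds alongside 0.5 nM (final) R1881 agonist. After 16 hr at 37C, viability is taken as live-cell protease signal.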

[3] = biological target: Estrogen receptor (Homo sapiens) (UniProt P03372); test: qHTS assay to identify small molecule antagonists of the estrogen receptor alpha (ER-alpha) signaling pathway using the BG1 cell line in the presence of 0.1 nM 17-beta-estradiol (AID 1259244); also: nearly all actives have a fitted effect of over 50% in size
Chain of Estrogen receptor (Homo sapiens) (P03372 whole entry, looked up): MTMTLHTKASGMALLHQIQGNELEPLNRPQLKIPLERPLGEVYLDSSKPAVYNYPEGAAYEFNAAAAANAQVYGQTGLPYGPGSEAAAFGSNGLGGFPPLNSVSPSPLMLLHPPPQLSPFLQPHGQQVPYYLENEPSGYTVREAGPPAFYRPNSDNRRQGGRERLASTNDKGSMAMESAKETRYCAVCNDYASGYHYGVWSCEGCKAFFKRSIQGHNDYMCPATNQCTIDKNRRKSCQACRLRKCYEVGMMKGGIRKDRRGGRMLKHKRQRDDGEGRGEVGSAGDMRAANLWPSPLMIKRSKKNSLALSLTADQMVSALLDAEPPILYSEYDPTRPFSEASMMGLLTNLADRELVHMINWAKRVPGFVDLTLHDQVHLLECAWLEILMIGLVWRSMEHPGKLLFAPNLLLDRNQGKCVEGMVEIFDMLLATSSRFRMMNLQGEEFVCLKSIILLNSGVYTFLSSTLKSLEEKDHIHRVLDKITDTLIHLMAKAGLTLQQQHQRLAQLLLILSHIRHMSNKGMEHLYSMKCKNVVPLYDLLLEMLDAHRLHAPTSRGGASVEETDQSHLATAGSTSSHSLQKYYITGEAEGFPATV
In short: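 Seeding of stripped-serum-adapted VM7Luc4E2 cells, 24 h attachment, compound transfer, then 0.1 nM final 17beta-estradiol; after 22 h incubation, ONE-Glo reagent and luminescence reading.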

[4] = qHTS assay to identify small molecule phospholipidosis (PLD) inducers (AID 1259344; active = well fitted curve in the direction sought with a large enough effect; an effect the other way counts as inactive or inconclusive)
In short: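 After 4 h attachment on collagen I, HepG2 cells were dosed with compound alongside LipidTOX Red, kept 24 h at 37 C, fixed, and imaged for lamellar phospholipid pits.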

[5] = qHTS assay to identify small molecule HDAC inhibitors (AID 1259364);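 also: wild-type HCT-116 cells with endogenous class I/II HDAC activity; top concentration of the series differs between compounds; nearly all actives have a fitted effect of over 45% in size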
In short: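 After a 2 hr compound incubation (37C, 5% CO2), HCT-116 cells seeded at 1,500/well the day before received HDAC-Glo reagent; signal read as luminescence after 30 min at room temperature.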

[6] = qHTS assay to identify small molecule HDAC inhibitors - cell viability counter screen (AID 1259365); also: series mostly up to about 92 µM; nearly all actives have a fitted effect of over 50% in size
In short: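 Luminescence from CellTiter-Glo, developed 30min at room temperature, reports viability of wild-type HCT-116 cells treated 2hr with compounds at 37 C and 5% CO2 after overnight plating.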

[7] = qHTS assay to identify small molecule agonists of the sonic hedgehog signaling (Shh) pathway - cell viability counter screen (AID 1259366); also: nearly all actives have a fitted effect of over 50% in size
In short: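 Cytotoxicity counter screen run in the same wells as the Shh reporter assay. NIH/3T3 cells carrying a Gli1 response element–driven luciferase were treated with DMSO-dissolved compounds for 24hr, and live-cell protease activity was measured with CellTiter-Fluor.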

[8] = qHTS assay to identify small molecule agonists of the sonic hedgehog signaling (Shh) pathway (AID 1259368; calls by dose curve;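 also: NIH/3T3-derived 3T3Gli1-Luc cells carrying a stable Gli1-driven firefly luciferase reporter; series mostly up to about 92 µM; nearly all actives have a fitted effect of over 15% in size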)
In short: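 Stable NIH/3T3 Gli1-Luc reporter clone; 24 hr cpd exposure after a 4 hr settling period; luminescence endpoint.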

[9] = qHTS assay to identify small molecule antagonists of the sonic hedgehog signaling (Shh) pathway (AID 1259369; calls by dose curve; also: nearly all actives have a fitted effect of over 45% in size)
In short: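 Gli1 transcriptional reporter (firefly Luc) in NIH/3T3 background, conditioned-medium activated. 24hr exposure, luminescence endpoint.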

[10] = biological target: Estrogen receptor beta (Homo sapiens) (UniProt Q92731); test: qHTS assay to identify small molecule agonists of the estrogen receptor beta (ER-beta) signaling pathway (AID 1259377; active = well fitted activation curve with a large enough effect in the signal ratio in the repeat runs, not every such curve was filed as active; the % refers to the signal ratio)
Chain of Estrogen receptor beta (Homo sapiens) (Q92731 whole entry, looked up): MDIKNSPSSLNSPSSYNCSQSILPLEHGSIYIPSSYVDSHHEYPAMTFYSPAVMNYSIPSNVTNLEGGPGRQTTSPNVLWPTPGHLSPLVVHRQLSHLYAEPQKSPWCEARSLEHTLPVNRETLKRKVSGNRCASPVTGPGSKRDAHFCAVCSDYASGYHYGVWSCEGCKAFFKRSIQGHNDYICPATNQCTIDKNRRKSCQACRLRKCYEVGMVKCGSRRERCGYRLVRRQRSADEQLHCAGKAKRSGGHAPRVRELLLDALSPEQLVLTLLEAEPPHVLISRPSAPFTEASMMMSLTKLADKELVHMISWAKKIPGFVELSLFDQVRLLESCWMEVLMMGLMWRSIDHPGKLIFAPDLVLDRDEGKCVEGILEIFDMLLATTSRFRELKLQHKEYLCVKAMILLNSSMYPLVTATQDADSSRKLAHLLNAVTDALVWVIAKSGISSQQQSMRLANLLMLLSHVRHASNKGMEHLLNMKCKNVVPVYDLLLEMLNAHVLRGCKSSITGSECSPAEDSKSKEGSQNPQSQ
In short: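 HEK293T ER-beta-UAS-bla; 2% charcoal-stripped FBS; cells pre-incubated 6 hr, compound 16 hr, 37C/5% CO2; LiveBLAzer B/G FRET substrate 2 h RT; fluorescence intensity read.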

[11] = biological target: Estrogen receptor beta (Homo sapiens) (UniProt Q92731); test: qHTS assay to identify small molecule antagonists of the estrogen receptor beta (ER-beta) signaling pathway (AID 1259378; active = well fitted inhibition curve with a large enough effect in the signal ratio in the repeat runs, not every such curve was filed as active; the % refers to the signal ratio)
In short: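 ER-beta-UAS-bla HEK293T (GripTite) cells in 2% charcoal-stripped FBS medium were preincubated 6 hr at 37C, dosed with compound, then stimulated with 1 nM E2 (final) for 16 hr; beta-lactamase reporter read by B/G FRET fluorescence after 2 hr substrate loading.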

[12] = qHTS assay to identify small molecule agonists of the androgen receptor (AR) signaling pathway in the presence of an antagonist - cell viability counter screen (AID 1259379);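 also: MDA-kb2 human breast cancer cells carrying an MMTV luciferase reporter; series mostly up to about 92 µM; nearly all actives have a fitted effect of over 25% in size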
In short: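 Counter screen for cell viability run in parallel with the AR agonist-mode luciferase assay. MDA-kb2 cells were co-treated with nilutamide (3.0uM final) and compounds, then incubated 16 hr at 37C, and CellTiter-Fluor fluorescence was measured.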

[13] = qHTS assay to identify small molecule agonists of the estrogen receptor beta (ER-beta) signaling pathway - cell viability counter screen (AID 1259380); also: nearly all actives have a fitted effect of over 30% in size
In short: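 In this qHTS counter screen, HEK293T cells carrying an ER-beta/UAS beta-lactamase reporter, grown in 2% charcoal-stripped FBS, received compound for 16 hr; ATP-based CellTiter-Glo luminescence was then read after 30 min at room temperature.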

[14] = qHTS assay to identify small molecule antagonists of the estrogen receptor beta (ER-beta) signaling pathway - cell viability counter screen (AID 1259382); also: series mostly up to about 92 µM; nearly all actives have a fitted effect of over 55% in size
In short: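 HEK293T ER-beta-UAS-bla, 2% charcoal-stripped FBS; compounds + 1nM E2 16 hr 37C; CellTiter-Glo luminescence, 30 min RT.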

[15] = biological target: Estrogen receptor (Homo sapiens) (UniProt P03372); test: qHTS assay to identify small molecule agonists of the estrogen receptor alpha (ER-alpha) signaling pathway in the presence of an antagonist (AID 1259383; calls by dose curve; also: top concentration of the series differs between compounds; nearly all actives have a fitted effect of over 15% in size)
In short: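 ER-alpha agonism measured under antagonist challenge: 10.0nM ICI-182,780 (final) plus compound, 15 concentrations, 22hr, VM7Luc4E2 ERE-luciferase cells. Read by luminescence.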

[16] = qHTS assay to identify small molecule agonists or antagonists of the thyroid stimulating hormone receptor (TSHR) signaling pathway - wild type cell line counter screen (AID 1259384; calls by dose curve)
In short: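 Wild-type HEK293 cells were plated 18 h at 37 C/5% CO2, pin-dosed with compound plus Ro20-1724 medium, held 30 min at room temperature, then given cAMP-d2 and anti-cAMP-cryptate; fluorescence was read after 1 h. Fifteen concentrations, triplicate.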

[17] = biological target: Thyrotropin receptor (Homo sapiens) (UniProt P16473); test: qHTS assay to identify small molecule antagonists of the thyroid stimulating hormone receptor (TSHR) signaling pathway (AID 1259385; calls by dose curve; also: nearly all actives have a fitted effect of over 20% in size)
Chain of Thyrotropin receptor (Homo sapiens) (P16473 whole entry, looked up): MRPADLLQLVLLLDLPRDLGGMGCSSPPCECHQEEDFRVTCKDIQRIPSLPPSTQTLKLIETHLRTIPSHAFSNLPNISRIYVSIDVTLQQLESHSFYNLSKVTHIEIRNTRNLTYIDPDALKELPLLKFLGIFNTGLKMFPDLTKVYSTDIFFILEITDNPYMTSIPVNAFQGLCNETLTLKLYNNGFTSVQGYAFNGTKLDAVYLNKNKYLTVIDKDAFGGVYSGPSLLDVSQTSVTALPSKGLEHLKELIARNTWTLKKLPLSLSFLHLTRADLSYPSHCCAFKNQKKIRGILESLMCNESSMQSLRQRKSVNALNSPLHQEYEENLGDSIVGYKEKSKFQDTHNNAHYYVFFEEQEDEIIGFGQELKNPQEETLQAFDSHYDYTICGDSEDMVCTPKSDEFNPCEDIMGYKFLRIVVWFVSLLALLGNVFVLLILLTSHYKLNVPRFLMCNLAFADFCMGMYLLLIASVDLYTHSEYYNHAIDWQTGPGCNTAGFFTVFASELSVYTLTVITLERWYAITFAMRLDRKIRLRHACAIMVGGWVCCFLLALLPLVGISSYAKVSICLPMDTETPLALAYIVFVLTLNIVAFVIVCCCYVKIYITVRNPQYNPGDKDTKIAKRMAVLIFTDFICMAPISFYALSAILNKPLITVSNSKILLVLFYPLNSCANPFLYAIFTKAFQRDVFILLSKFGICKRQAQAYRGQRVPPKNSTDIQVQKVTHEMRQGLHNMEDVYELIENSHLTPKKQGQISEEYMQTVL
In short: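 TSHR-HEK293 cells were plated and held 18 h at 37C/5% CO2, then given compound plus Ro20-1724 and stimulated with TSH at 1.5 ng/mL final. After 30 min at room temperature, cAMP was detected with cAMP-d2/anti-cAMP-cryptate (1 h) by fluorescence.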

[18] = qHTS assay to identify small molecule antagonists of the sonic hedgehog signaling (Shh) pathway - cell viability counter screen (AID 1259367); also: nearly all actives have a fitted effect of over 55% in size
In short: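 Conditioned medium drove Shh signaling in 3T3 Gli1-Luc cells exposed to compounds at 37C and 5% CO2. Viability was determined from CellTiter-Fluor fluorescence, with reagent incubated 1 hr after 23 hr of treatment.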

[19] = biological target: Androgen receptor (Homo sapiens) (UniProt P10275); test: qHTS assay to identify small molecule antagonists of the androgen receptor (AR) signaling pathway using the MDA cell line in the presence of 0.5 nM R1881 (AID 1259243); also: nearly all actives have a fitted effect of over 50% in size
Chain of Androgen receptor (Homo sapiens) (P10275 whole entry, looked up): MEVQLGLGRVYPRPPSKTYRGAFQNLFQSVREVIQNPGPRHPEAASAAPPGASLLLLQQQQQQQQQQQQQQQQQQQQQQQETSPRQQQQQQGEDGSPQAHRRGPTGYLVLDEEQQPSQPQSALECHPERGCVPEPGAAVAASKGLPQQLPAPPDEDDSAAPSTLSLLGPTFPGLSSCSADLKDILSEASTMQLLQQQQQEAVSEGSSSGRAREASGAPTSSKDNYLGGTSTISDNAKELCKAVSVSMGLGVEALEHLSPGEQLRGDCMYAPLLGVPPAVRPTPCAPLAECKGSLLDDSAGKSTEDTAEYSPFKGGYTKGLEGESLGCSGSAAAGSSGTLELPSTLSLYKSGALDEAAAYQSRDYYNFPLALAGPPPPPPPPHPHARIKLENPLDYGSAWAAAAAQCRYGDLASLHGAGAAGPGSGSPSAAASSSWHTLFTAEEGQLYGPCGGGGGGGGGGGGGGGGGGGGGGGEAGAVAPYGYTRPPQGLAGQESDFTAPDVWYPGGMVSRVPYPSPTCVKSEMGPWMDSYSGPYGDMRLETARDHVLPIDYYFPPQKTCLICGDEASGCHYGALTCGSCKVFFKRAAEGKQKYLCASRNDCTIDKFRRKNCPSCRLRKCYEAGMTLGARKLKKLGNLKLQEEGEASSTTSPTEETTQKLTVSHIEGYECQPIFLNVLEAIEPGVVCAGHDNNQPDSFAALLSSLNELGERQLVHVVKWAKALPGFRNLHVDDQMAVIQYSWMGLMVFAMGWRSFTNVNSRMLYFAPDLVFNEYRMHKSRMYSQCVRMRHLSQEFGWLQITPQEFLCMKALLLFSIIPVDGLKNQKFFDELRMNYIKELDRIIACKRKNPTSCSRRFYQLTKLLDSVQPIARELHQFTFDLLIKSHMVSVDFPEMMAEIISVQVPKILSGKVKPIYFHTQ
In short: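 Cells: MDA-kb2 (MMTV-luc). Stimulus: 0.5 nM R1881. Time: 16 hr, 37C, no CO2. Detection: ONE-Glo luminescence after 30 min at RT.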

[20] = biological target: Androgen receptor (Homo sapiens) (UniProt P10275); test: qHTS assay to identify small molecule agonists of the androgen receptor (AR) signaling pathway in the presence of an antagonist (AID 1259381; calls by dose curve; also: nearly all actives have a fitted effect of over 15% in size)
In short: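 AR antagonist background: nilutamide 3.0uM final. Cell line: MDA-kb2, MMTV-driven luciferase, responsive to both AR and GR. Exposure 16hr, 37C, no CO2; ONE-Glo luminescence.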
% is scaled to controls: 0 for no effect and ±100 for the full control effect.

Cc1ccc2c(c1)C1CN(C)CCC1N2 (stereo not drawn)
inactive: activity change, negative = cytotoxicity [1] -3.08% [at 19 µM] | viability change, negative = cytotoxic [2] -1.32% [at 19 µM] | activity change, negative = inhibition [3] -0.7% [at 19 µM] | Potency [4] | activity change, negative = inhibition [5] -0.403% [at 19 µM] | activity change, negative = cytotoxicity [6] 1.1% [at 19 µM] | viability change, negative = cytotoxic [7] -5.79% [at 19 µM] | activity change [8] 0.824% [at 18.9 µM] | activity change, negative = inhibition [9] 7.51% [at 19 µM] | activation [10] -2.72% [at 19 µM] | activity, negative = inhibition [11] 2.34% [at 19 µM] | activity change, negative = cytotoxicity [12] 0.715% [at 19 µM] | activity change, negative = cytotoxicity [13] -1.6% [at 19 µM] | activity change, negative = cytotoxicity [14] 0.836% [at 19 µM] | activation [15] 0.841% [at 19 µM] | cAMP activity change [16] -0.0429% [at 18.9 µM] | activity change, negative = inhibition [17] 8.62% [at 19 µM]

O=C(Cl)CCl
inactive: outcome [1] | Potency [2] | Potency [3] | Potency [5] | outcome [6] | Potency [7] | Potency [18] | outcome [8] | Potency [9] | Potency [10] | outcome [11] | Potency [12] | Potency [13] | Potency [14] | Potency [15] | outcome [16] | outcome [17]

COc1cccc(C=O)c1
inactive: outcome [1] | Potency [2] | Potency [3] | Potency [5] | outcome [6] | Potency [7] | Potency [18] | outcome [8] | Potency [9] | Potency [10] | outcome [11] | Potency [12] | Potency [13] | Potency [14] | outcome [16] | outcome [17]

CN(C)CCc1c[nH]c2cccc(OP(=O)(O)O)c12
inactive: outcome [1] | Potency [2] | Potency [3] | Potency [4] | Potency [5] | outcome [6] | Potency [7] | Potency [18] | outcome [8] | Potency [9] | Potency [10] | outcome [11] | Potency [12] | Potency [14] | Potency [15]

Cn1c(CCCC(=O)O)nc2cc(N(CCCl)CCCl)ccc21
inactive: outcome [1] | Potency [2] | Potency [3] | Potency [4] | Potency [5] | outcome [6] | Potency [7] | Potency [18] | Potency [9] | outcome [11] | Potency [12] | Potency [13] | Potency [14] | outcome [16]

Cc1ccc(-c2nc3ccc(C)cn3c2CC(=O)N(C)C)cc1
inactive: outcome [1] | Potency [2] | Potency [3] | Potency [4] | Potency [5] | outcome [6] | outcome [8] | Potency [12] | Potency [14] | Potency [15] | outcome [16] | outcome [17]

CCC(C)C(C)(COC(N)=O)COC(N)=O (stereo not drawn)
inactive: outcome [1] | Potency [2] | Potency [3] | Potency [5] | outcome [6] | Potency [7] | Potency [18] | outcome [8] | Potency [9] | Potency [10] | outcome [11] | Potency [12] | Potency [13] | Potency [14] | Potency [15] | outcome [16] | outcome [17]

O=c1[nH]oc2c1CCNC2
inactive: outcome [1] | Potency [2] | Potency [3] | Potency [4] | Potency [5] | outcome [6] | Potency [7] | Potency [18] | outcome [8] | Potency [9] | outcome [11] | Potency [12] | Potency [14] | Potency [15] | outcome [16] | outcome [17]

CCC1(c2ccccc2)C(=O)N(COC)C(=O)N(COC)C1=O
inactive: outcome [1] | Potency [2] | Potency [19] | Potency [5] | outcome [6] | Potency [7] | Potency [18] | Potency [12] | Potency [13] | Potency [20] | Potency [14] | outcome [16] | outcome [17]

COc1ccccc1OC
inactive: outcome [1] | Potency [2] | Potency [3] | Potency [5] | outcome [6] | Potency [7] | Potency [18] | outcome [8] | Potency [9] | Potency [10] | outcome [11] | Potency [12] | Potency [13] | Potency [14] | outcome [16] | outcome [17]

C[N+]1(C)CCCCC1
inactive: outcome [1] | Potency [2] | Potency [19] | Potency [5] | outcome [6] | Potency [7] | Potency [18] | outcome [8] | outcome [11] | Potency [12] | Potency [13] | Potency [20] | Potency [14] | outcome [16] | outcome [17]

CC(C)N(Cc1ccccc1)C(=O)C(C)(C)C
inactive: outcome [1] | Potency [2] | Potency [19] | Potency [5] | outcome [6] | Potency [7] | Potency [18] | outcome [8] | Potency [9] | Potency [10] | outcome [11] | Potency [20] | Potency [14] | outcome [16] | outcome [17]

CCCOc1nn(C(=O)NS(=O)(=O)c2ccccc2C(=O)OC)c(=O)n1C
inactive: outcome [1] | Potency [2] | Potency [19] | Potency [5] | outcome [6] | Potency [7] | Potency [18] | outcome [8] | Potency [9] | Potency [12] | Potency [13] | Potency [20] | Potency [14] | outcome [16] | outcome [17]

C=C(C)[C@H]1CN[C@H](C(=O)O)[C@H]1CC(=O)O
inactive: outcome [1] | Potency [2] | Potency [3] | Potency [4] | Potency [5] | outcome [6] | Potency [7] | Potency [18] | outcome [8] | Potency [9] | Potency [10] | outcome [11] | Potency [12] | Potency [13] | Potency [14] | outcome [16] | outcome [17]

CC1N=C(N)OC1c1ccccc1 (stereo not drawn)
inactive: outcome [1] | Potency [2] | Potency [3] | Potency [4] | Potency [5] | outcome [6] | Potency [7] | Potency [18] | Potency [10] | Potency [14] | outcome [16] | outcome [17]

COc1ccc(CN2CCNCC2)c(OC)c1OC
inactive: outcome [1] | Potency [2] | Potency [3] | Potency [4] | Potency [5] | outcome [6] | Potency [7] | Potency [18] | outcome [8] | Potency [9] | Potency [10] | outcome [11] | Potency [13] | Potency [14] | Potency [15]

O=C(NC(O)C(Cl)(Cl)Cl)NC(O)C(Cl)(Cl)Cl (stereo not drawn)
inactive: outcome [1] | Potency [2] | Potency [3] | Potency [4] | Potency [5] | outcome [6] | Potency [7] | Potency [18] | outcome [8] | Potency [9] | Potency [10] | outcome [11] | Potency [12] | Potency [13] | Potency [14] | Potency [15]
